Holding throughout (settings): concentration: 1 μM, replicates: in singlicate; n = 1
Experiment [1] has as its system MARK3.
Experiment [2] deals with MARK4.
For experiment [3], the system named is MAST1.
The subject of experiment [4] is T1, MEK1.
T1 construct: gene MAP2K1

Experiment [5] has as its system T2, MEK2.
T2 construct: gene MAP2K2

The subject of experiment [6] is T3, MEK3.
T3 construct: gene MAP2K3

In experiment [7] the test system is T4, MEK4.
T4 construct: gene MAP2K4

Experiment [8] has as its system T5, MEK5.
T5 construct: gene MAP2K5

Experiment [9] deals with T6, MEK6.
T6 construct: gene MAP2K6

Experiment [10] concerns MELK.
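Also: KINOMEscan kinase panel screen.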

Regarding `CC(C)(C)c1ccc(-n2cnc3c(N)ncnc32)cc1` [SKF-97263], the “%Inh” value in [1] was found to be 0%; in experiment [2], 0%; in experiment [3], 0%; in [4], 0%; in experiment [5] it was 10%; in experiment [6], 0%. Besides, the “%Inh” value in experiment [7] was determined as 21%; in [8], 44%; in experiment [9] it was 0%; in experiment [10], 13%.

On to `CN1CCC(n2cnc(-c3ccc(F)cc3)c2-c2ccnc(NC3CCNCC3)n2)CC1` [SB-229482], for which the “%Inh” value in experiment [1] came out at 0%; in [2], 6%; in [3], 27%; in [4] it was 0%; in experiment [5] it was 0%; in experiment [6], 18%. For the same molecule, the “%Inh” value in experiment [7], in [8], in [9] and in [10] was 0% throughout.

Consider `Cl.Cn1ccc(-c2cccc(Nc3ccnc4cc(-c5nccs5)ccc34)c2)n1` [GW525701], for which the “%Inh” value in experiment [1] was found to be 0%; in experiment [2], 0%; in experiment [3], 12%; in experiment [4] it was 0%; in experiment [5], 0%; in experiment [6] it was 0%. In addition, the “%Inh” value in experiment [7] stood at 8%; in experiment [8], 86%; in experiment [9] it was 0%; in experiment [10], 0%.

As to `COC(=O)c1c(-c2ccccc2)c2cc(Cl)ccc2c(=O)n1Cc1ccc(S(C)(=O)=O)cc1`, the “%Inh” value is recorded as 0% in [1]; 0% in [2]; 0% in [3]; 0% in experiment [4]; 29% in experiment [5]; 9% in [6]. The “%Inh” value in experiment [7] came to 10%; in [8], 0%; in experiment [9], 4%; in experiment [10], 0%.

Regarding `Fc1ccc(Nc2nccc(-c3c(-c4ccc(Cl)cc4)nn4ncccc34)n2)cc1F` [GW829058], the “%Inh” value in [1] is on record as 34%; in experiment [2] it was 25%; in [3], 26%; in experiment [4], 29%; in experiment [5] it was 42%; in experiment [6], 27%. In addition, the “%Inh” value in experiment [7] is given as 30%; in experiment [8], 14%; in [9], 13%; in experiment [10], 0%.

As for `Cc1ccc(C)c(NC(=O)NCCNc2ccnc(Nc3ccc(F)cc3)n2)c1` [GSK1379878], the “%Inh” value in [1] is recorded as 0%; in [2], 9%; in experiment [3] it was 0%; in [4], 0%; in [5] it was 0%; in experiment [6], 11%. Further, the “%Inh” value in experiment [7] is listed as 0%; in experiment [8] it was 43%; in [9], 0%; in [10], 4%.

As for `Cc1ccc(NC(=O)c2cccc(C#N)c2)cc1-c1ccc(C(=O)Nc2ccncc2)cc1` [GSK1398463], the “%Inh” value turned out to be 0% in [1]; 0% in [2]; 17% in experiment [3]; 0% in experiment [4]; 10% in experiment [5]; 0% in [6]. Moreover, the “%Inh” value in [7] is 0%; in experiment [8], 4%; in [9] it was 31%; in experiment [10] it was 0%.

In the case of `Cl.Cl.c1ccc(-c2cc3ccncc3cc2OC2CCNCC2)cc1` [GSK1122999], the “%Inh” value was 0% in experiment [1]; 5% in experiment [2]; 0% in experiment [3]; 0% in [4]; 5% in [5]; 0% in [6]. The “%Inh” value in experiment [7] was 23%; in experiment [8] it was 16%; in experiment [9] it was 0%; in experiment [10], 17%.

For the molecule `Cl.O=S(=O)(c1cccc(F)c1)c1ccc(Nc2ncnc3cc(Br)sc23)cc1Cl` [GSK306886], the “%Inh” value came to 0% in experiment [1]; 1% in experiment [2]; 0% in experiment [3]; 0% in experiment [4]; 6% in experiment [5]; 0% in [6]. Further, the “%Inh” value in experiment [7] was found to be 22%; in [8], 26%; in [9], 38%; in experiment [10] it was 0%.

For `O=C(c1ccc(-c2cc(-c3c[nH]nc3-c3ccccn3)ccn2)cc1)N1CCCC1` [GW792479], the “%Inh” value is 0% in experiment [1]; 15% in [2]; 12% in experiment [3]; 14% in [4]; 30% in experiment [5]; 20% in [6]. The “%Inh” value in experiment [7] amounted to 0%; in [8], 30%; in experiment [9], 0%; in experiment [10], 0%.

On to `Nc1nc(-c2ccc3c(N)n[nH]c3c2)cc(N2CCC[C@@H](C(=O)Nc3ccccc3)C2)n1.O=C(O)C(F)(F)F.O=C(O)C(F)(F)F` [GSK2288359], for which the “%Inh” value in experiment [1] stood at 0%; in experiment [2], 0%; in experiment [3] it was 0%; in [4], 0%; in experiment [5] it was 8%; in experiment [6] it was 3%. Moreover, the “%Inh” value is reported as 0% in experiment [7], 50% in experiment [8], 8% in experiment [9] and 13% in experiment [10].

Turning to `Cl.c1ccc(Cn2ncc3cc(Nc4ncnc5ccccc45)ccc32)cc1` [GW273749], the “%Inh” value in [1] is recorded as 0%; in experiment [2] it was 0%; in [3], 0%; in experiment [4] it was 0%; in [5], 7%; in experiment [6] it was 0%. Moreover, the “%Inh” value in [7] is on record as 0%; in [8] it was 99.7%; in experiment [9] it was 6%; in experiment [10], 0%.

For `CCc1nc(-c2cccc(N(C)S(=O)(=O)c3ccccc3)c2)c(-c2ccnc(Nc3ccc(N4CCN(C(C)=O)CC4)nc3)n2)s1` [GSK1645895], the “%Inh” value was 0% in [1]; 0% in experiment [2]; 0% in experiment [3]; 0% in experiment [4]; 3% in experiment [5]; 3% in experiment [6]. Further, the “%Inh” value in experiment [7] worked out at 0%; in experiment [8], 99.9%; in experiment [9], 24%; in experiment [10] it was 0%.

In the case of `COc1cc2ncnc(Nc3ccc(OCc4ccccc4Br)c(Cl)c3)c2cc1OC.Cl` [GI261590], the “%Inh” value in experiment [1] is recorded as 1%; in [2] it was 11%; in experiment [3] it was 0%; in experiment [4], 19%; in experiment [5], 13%; in experiment [6] it was 0%. Also, the “%Inh” value in [7] is on record as 0%; in [8] it was 98.9%; in experiment [9], 0%; in [10], 0%.

For `CS(=O)(=O)CCNCc1nc(-c2ccc3ncnc(Nc4ccc(OCc5cccc(F)c5)c(Cl)c4)c3c2)cs1.Cl` [GW583340], the “%Inh” value in [1], in experiment [2], in [3], in experiment [4], in experiment [5] and in [6] was 0% throughout. Also, the “%Inh” value worked out at 3% in experiment [7], 57% in experiment [8], 0% in experiment [9] and 0% in experiment [10].

On to `COc1ccc(Nc2nccc(N3CCC(NC(=O)Nc4ccc5c(c4)OCO5)C3)n2)cc1` (stereo not drawn) [GSK1379745], for which the “%Inh” value was determined as 13% in experiment [1]; 9% in experiment [2]; 0% in [3]; 0% in [4]; 0% in experiment [5]; 0% in experiment [6]. In addition, the “%Inh” value in [7] is reported as 25%; in [8] it was 32%; in [9], 0%; in experiment [10], 0%.

In the case of `C[C@@H]1CCN(C(=O)CO)C[C@@H]1N(C)c1ncnc2[nH]ccc12`, the “%Inh” value stood at 0% in experiment [1]; 0% in [2]; 5% in experiment [3]; 0% in [4]; 0% in [5]; 0% in experiment [6]. The “%Inh” value in [7] came out at 0%; in experiment [8], 12%; in experiment [9] it was 3%; in experiment [10] it was 0%.

Consider `Fc1ccc(-c2ncn(CCCNCc3ccccc3)c2-c2ccncc2)cc1`, for which the “%Inh” value is recorded as 5% in experiment [1]; 0% in [2]; 28% in experiment [3]; 26% in experiment [4]; 20% in experiment [5]; 30% in experiment [6]. Also, the “%Inh” value amounted to 0% in [7], 31% in experiment [8], 17% in experiment [9] and 5% in [10].

As to `Nc1nc(-c2ccccn2)c(-c2ccnc3ccccc23)s1` [GW548057], the “%Inh” value worked out at 4% in [1]; 0% in experiment [2]; 9% in [3]; 8% in experiment [4]; 12% in experiment [5]; 2% in experiment [6]. Moreover, the “%Inh” value in experiment [7] was determined as 12%; in [8], 32%; in experiment [9] it was 10%; in experiment [10] it was 26%.

On to `Fc1cccc(COc2ccc(Nc3ncnc4sc(-c5ccc[nH]5)cc34)cc2Cl)c1` [GW707818], for which the “%Inh” value in experiment [1] came out at 13%; in experiment [2], 14%; in [3] it was 1%; in [4], 0%; in [5] it was 0%; in experiment [6], 0%. The “%Inh” value came to 2% in experiment [7], 27% in [8], 0% in experiment [9] and 13% in [10].

In the case of `COc1ccc(NC(=O)Nc2ccc(C)c(-c3ccc(C(=O)Nc4ccncc4)cc3)c2)cc1` [GSK1398475], the “%Inh” value in experiment [1], in [2], in experiment [3], in experiment [4], in [5] and in experiment [6] was 0% in each case. Besides, the “%Inh” value is recorded as 18% in experiment [7], 0% in [8], 0% in experiment [9] and 6% in experiment [10].

These data come from PMC5540273 (PLoS ONE, 2017).
